Many of the other results were omitted from the sample, so hits are more common in it than they were.
Cycloheximide cs = Cycloheximide Counterscreen for Small Molecule Inhibitors of Shiga Toxin; 300,000 compounds, 12% hits; cell reporter, cycloheximide protein synthesis inhibition counterscreen; max response, %; in the data active = max response mostly above about 13%, no sharp cut-off; inactive = mostly below about 14%; note: read at 38.3 µM for the half of the compounds with a filed dose; 0% is about no effect
Shiga inhibitor = A qHTS for Small Molecule Inhibitors of Shiga Toxin | Vero cells, Shiga toxin protein synthesis inhibition reporter | inhibition, % at 38.7 µM | 290,000 compounds, 9.2% hits | AID 2315, 2010; in the data active = inhibition mostly above about 28%, no sharp cut-off; inactive = mostly below about 43%; note: 0% is about no effect
AmpC no deterg = qHTS Inhibitors of AmpC Beta-Lactamase (assay without detergent); P00811; Potency, µM (highest dose often 57.1 µM), inactives show top-dose activity change, negative = inhibition, most hits filed as inhibitors; 330,000 compounds, 0.52% hits; AmpC nitrocefin hydrolysis, absorbance 480 nm, 0.0001% Triton;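 note: potency is the fitted concentration of half-maximal effect; plate controls were no compound for no effect and no enzyme for full effect; nearly all actives have a fitted effect of over 20% in size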
Target sequence (P00811 whole entry, looked up): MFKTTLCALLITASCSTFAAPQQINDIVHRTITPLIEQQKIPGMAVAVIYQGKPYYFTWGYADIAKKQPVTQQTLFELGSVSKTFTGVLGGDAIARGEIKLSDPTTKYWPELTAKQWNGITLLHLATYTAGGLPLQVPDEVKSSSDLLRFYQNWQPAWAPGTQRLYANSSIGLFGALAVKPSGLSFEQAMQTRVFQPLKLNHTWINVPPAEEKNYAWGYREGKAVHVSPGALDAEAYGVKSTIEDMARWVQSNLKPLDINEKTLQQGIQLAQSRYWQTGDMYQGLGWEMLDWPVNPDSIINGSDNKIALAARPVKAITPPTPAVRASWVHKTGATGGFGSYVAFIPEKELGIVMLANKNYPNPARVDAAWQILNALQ
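20 mM phosphate pH 7.0 + 0.01% (detergent screen) or 0.0001% Triton X-100; 5.3 nM AmpC reagent; cpd preinc 15 min RT; nitrocefin (800 uM stock) to start; A480 q20 s × 4 min; Activity was normalised to no-enzyme and no-compound control wells.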
SARS PLpro yeast = qHTS of Yeast-based Assay for SARS-CoV PLP | S. cerevisiae expressing SARS-CoV PLpro, growth rescue | Potency, µM (series often up to 32.9 µM), without a hit: top-dose activity, positive = growth rescue, usual class: activators | 330,000 compounds, 0.19% hits; calls by dose curve; note: potency is the fitted concentration of half-maximal effect; 0% is about no effect; nearly all actives have a fitted effect of over 55% in size
AMA1-RON2 inh = qHTS for Inhibitors of AMA1-RON; Towards Development of Antimalarial Drug Lead: Primary Screen | Potency, µM (doses to about 58.2 µM), without a hit: at the top dose activity change, negative = inhibition, most hits filed as inhibitors | AID 720542, 2013 | AlphaScreen AMA1-biotinylated RON2 peptide binding | Plasmodium falciparum AMA1 (3D7) - RON2 peptide interaction | 360,000 compounds, 0.2% hits;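 note: potency is the fitted concentration of half-maximal effect; 0% = vehicle wells and -100% = peptide control; nearly all actives have a fitted effect of over 45% in size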
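AMA1 (3D7) with his tag at 25 nM final met compounds first, then biotinylated RON2 peptide at 25 nM; detection used donor plus acceptor beads, 10 µg/mL apiece, read by AlphaScreen after 30 min at room temperature.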
AmpC inh detg = qHTS Inhibitors of AmpC Beta-Lactamase (assay with detergent) | P00811 | AmpC hydrolysis of nitrocefin, absorbance 480 nm, 0.01% Triton | Potency, µM (highest dose often 114 µM), inactives show at the top dose activity change, negative = inhibition, actives largely listed as inhibitors | 370,000 compounds, 0.041% hits | AID 485294, 2010;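 note: potency is the fitted concentration of half-maximal effect; 0% = no-compound wells and -100% = no-enzyme wells; nearly all actives have a fitted effect of over 25% in size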
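AmpC (5.3 nM in the dispensed reagent) in 20 mM phosphate pH 7.0 with 0.01% (detergent screen) or 0.0001% Triton X-100 was preincubated with compounds for 15 min at room temperature. Nitrocefin was then added from an 800 uM solution, and hydrolysis was followed at 480 nm.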
* hit, by the source's call. Unless noted, calls come from the whole dose curve; as a rule, active = well fitted curve in the direction sought with a large enough effect; inconclusive = small, poorly fitted or top-dose-only effect, or another doubt; inactive = no such curve, though single readings can be large; an effect the other way counts as inactive or inconclusive.

COc1ccc(C2CN=NC23CCc2ccccc2C3=O)cc1 (centres undefined) was read as Cycloheximide cs 16, Shiga inhibitor 20, AmpC no deterg -18%, SARS PLpro yeast -1%, AMA1-RON2 inh 0% and AmpC inh detg -13%.
For CC(=O)N(C)c1ccc(NC(=O)C(Sc2ccccc2)c2ccccc2)cc1 (centres undefined) the results were Cycloheximide cs 18*, Shiga inhibitor 43*, AmpC no deterg 149%, SARS PLpro yeast 0%, AMA1-RON2 inh -1% and AmpC inh detg -4%.
COC(=O)/C(=C/c1cccc([N+](=O)[O-])c1)NC(=O)c1ccc(OC)cc1 was read as Cycloheximide cs 53*, Shiga inhibitor 76*, AmpC no deterg -1%, SARS PLpro yeast 22%, AMA1-RON2 inh -5% and AmpC inh detg 3%.
`CC(C)(C)NC(=O)c1cnn(-c2ccccc2)c1NC(=O)c1ccccc1` gave Cycloheximide cs 1, Shiga inhibitor -7, AmpC no deterg 0%, SARS PLpro yeast -11%, AMA1-RON2 inh 0% and AmpC inh detg 0%.
Screening COc1ccc(C(=O)COC(=O)c2cccnc2Cl)c(OC)c1 returned Cycloheximide cs 38*, Shiga inhibitor 72*, AmpC no deterg -27%, SARS PLpro yeast 0%, AMA1-RON2 inh 1% and AmpC inh detg -5%.
`CC(=O)Nc1ccc(C23CC4CC(CC(C4)C2)C3)cc1` gave Cycloheximide cs 14, Shiga inhibitor 26, AmpC no deterg 62%, SARS PLpro yeast 1%, AMA1-RON2 inh -7% and AmpC inh detg -1%.
For CSc1ccccc1OCc1cc(C(=O)NCCN2CCCc3ccccc32)no1 the results were Cycloheximide cs 33*, Shiga inhibitor 16, AmpC no deterg -15%, SARS PLpro yeast -5%, AMA1-RON2 inh -3% and AmpC inh detg -9%.
`CCc1ccc(Nc2nnc(SCC(=O)Nc3cccnc3Cl)s2)cc1` gave Cycloheximide cs 20*, Shiga inhibitor 30*, AmpC no deterg -2%, SARS PLpro yeast -7%, AMA1-RON2 inh 13% and AmpC inh detg -2%.
`O=C(COC(=O)CCc1nc2ccccc2s1)Nc1nc(-c2ccccc2)cs1` gave Cycloheximide cs 18*, Shiga inhibitor 47*, AmpC no deterg -31%, SARS PLpro yeast 2%, AMA1-RON2 inh 7% and AmpC inh detg -8%.
Screening CC(C)Cn1c(S(=O)(=O)O)nc2ccccc21 returned Cycloheximide cs 8, Shiga inhibitor -1, AmpC no deterg -15%, SARS PLpro yeast 1%, AMA1-RON2 inh -8% and AmpC inh detg -10%.
Screening O=C(Nc1nc2ccccc2[nH]1)c1ccccc1F returned Cycloheximide cs -9, Shiga inhibitor -23, AmpC no deterg -22%, SARS PLpro yeast -32%, AMA1-RON2 inh 63% and AmpC inh detg inconclusive.
O=C(Cc1ccccc1)Nc1ccc(Cl)cn1 was read as Cycloheximide cs 23*, Shiga inhibitor 42, AmpC no deterg -11%, SARS PLpro yeast -15%, AMA1-RON2 inh 3% and AmpC inh detg 2%.
For Cc1cc(C)nc(/N=C(\N)Nc2ccc(OCc3ccccc3)cc2)n1 the results were Cycloheximide cs -1, Shiga inhibitor -1, AmpC no deterg 2%, SARS PLpro yeast 0%, AMA1-RON2 inh 1% and AmpC inh detg 9%.
For CC(=O)n1nc(-c2ccco2)nc1SCc1ccccc1 the results were Cycloheximide cs 19*, Shiga inhibitor 36, AmpC no deterg -24%, SARS PLpro yeast -45%, AMA1-RON2 inh -7% and AmpC inh detg -13%.
Screening O=C(CCS(=O)(=O)c1ccccc1)Nc1ccc(N2CCOCC2)cc1 returned Cycloheximide cs 14, Shiga inhibitor -5, AmpC no deterg -6%, SARS PLpro yeast -1%, AMA1-RON2 inh 9% and AmpC inh detg -8%.
Fc1cccc(Nc2cc(-n3cccn3)ncn2)c1 was read as Cycloheximide cs 49*, Shiga inhibitor 51*, AmpC no deterg -18%, SARS PLpro yeast -4%, AMA1-RON2 inh 10% and AmpC inh detg 1%.
For Cc1cc(C)nc(N/N=C/c2cc(Br)ccc2O)n1 the results were Cycloheximide cs 28*, Shiga inhibitor 39, AmpC no deterg -18%, SARS PLpro yeast 9%, AMA1-RON2 inh 43% and AmpC inh detg 1%.

Screening results deposited in PubChem BioAssay by National Center for Advancing Translational Sciences (NCATS).
